# Measurements as given in PubChem BioAssay (NCI).
# The panel holds about 79,000 compounds, 15% with a hit somewhere; the sample as a whole holds those more often. Unmarked numbers belong to inactive results. The source made the active and inactive calls. Cut-off read from the data, not from the text of the source: active = growth inhibition above about 70%; inactive = the rest.
# How the values were obtained:
# [1] = NCI Yeast Anticancer Drug Screen. Data for the rad52 strain (AID 147);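 note: 0% = growth of vehicle-treated control cultures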; conditions: S. cerevisiae rad52 mutant growth inhibition, active compounds read high
# Method in brief: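 Read-out: growth inhibition versus vehicle-treated controls. Cells were a DNA repair-deficient yeast strain treated with compounds.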
# [2] = NCI Yeast Anticancer Drug Screen. Data for the wt1 strain (AID 149);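 note: 0% = growth of vehicle-treated wt1 cultures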; conditions: S. cerevisiae wt1 strain (SPY 50644) growth inhibition, active compounds read high
# Method in brief: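 Measured: growth of wt1 yeast under compound versus vehicle treatment, reported as inhibition.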
# [3] = NCI Yeast Anticancer Drug Screen. Data for the rad50EPP+ strain (AID 151);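 note: 0% = growth of vehicle-treated control cultures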; conditions: S. cerevisiae rad50 mutant strain, active compounds read high
# Method in brief: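 Growth inhibition read against vehicle controls in rad50EPP+ yeast, a strain altered in DNA damage repair, after compound exposure.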
# [4] = NCI Yeast Anticancer Drug Screen. Data for the mgt1 strain (AID 153); conditions: S. cerevisiae mgt1 mutant growth inhibition, active compounds read high
# Method in brief: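 mgt1 yeast grown with test compound; read-out is growth inhibition versus vehicle-treated cultures.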
# [5] = NCI Yeast Anticancer Drug Screen. Data for the rad50 strain (AID 155);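 note: 0% = growth of vehicle-only cultures of the same strain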; conditions: S. cerevisiae rad50 strain growth inhibition, active compounds read high
# Method in brief: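 Growth of the mutant yeast was measured after compound exposure and referenced to vehicle-treated cultures.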
# [6] = NCI Yeast Anticancer Drug Screen. Data for the mec2-1 strain (AID 157); conditions: S. cerevisiae mec2-1 strain, active compounds read high
# Method in brief: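 Yeast mec2-1 mutant treated with compound. Readout: growth inhibition vs vehicle controls.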
# [7] = NCI Yeast Anticancer Drug Screen. Data for the rad14 strain (AID 159);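 note: 0% = growth of vehicle-treated control cultures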; conditions: S. cerevisiae rad14 strain growth inhibition, active compounds read high
# Method in brief: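 Here, inhibition of yeast growth was measured after compound exposure, using a strain with a genetic defect in DNA damage repair and vehicle-treated cultures as the reference.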
# [8] = NCI Yeast Anticancer Drug Screen. Data for the sgs1 mgt1 strain (AID 161);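 note: 0% = growth of cultures given vehicle only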; conditions: S. cerevisiae sgs1 mgt1 strain, active compounds read high
# Method in brief: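 Inhibition of yeast growth, normalised to vehicle-treated controls, is reported for a strain bearing genetic alterations in DNA damage repair.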
# [9] = NCI Yeast Anticancer Drug Screen. Data for the cln2 rad14 strain (AID 165);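 note: 0% = growth equal to vehicle treated cultures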; conditions: S. cerevisiae cln2 rad14 strain, active compounds read high
# Method in brief: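 cln2 rad14 yeast strain; compound exposure; growth inhibition read vs vehicle controls.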
# [10] = NCI Yeast Anticancer Drug Screen. Data for the bub3 strain (AID 167); conditions: S. cerevisiae bub3 mutant strain, active compounds read high
# Method in brief: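 Whole-cell yeast assay. The mutant strain was incubated with compounds, and growth inhibition was determined by comparison with vehicle-treated cells.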
# [11] = NCI Yeast Anticancer Drug Screen. Data for the wt2 strain (AID 169);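 note: 0% = growth of vehicle-treated yeast cultures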; conditions: S. cerevisiae wt2 strain growth inhibition, active compounds read high
# Method in brief: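 Read-out: growth inhibition versus vehicle-treated control cultures after compound exposure of the yeast strain.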
# [12] = NCI Yeast Anticancer Drug Screen. Data for the mlh1 strain (AID 171);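 note: 0% = growth of vehicle-treated control cultures of the same strain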; conditions: S. cerevisiae mlh1 strain growth inhibition, active compounds read high
# Method in brief: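 Read-out: growth inhibition versus vehicle controls. Strain: engineered yeast with a defined DNA repair or cell cycle defect, compound-treated.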
# [13] = NCI Yeast Anticancer Drug Screen. Data for the sgs1 strain (AID 173);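 note: 0% = growth of vehicle-only control cultures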; conditions: S. cerevisiae sgs1 mutant, active compounds read high
# Method in brief: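 Read-out: yeast growth inhibition relative to vehicle controls, following compound exposure of a strain with a defined DNA repair/cell cycle alteration.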
# [14] = NCI Yeast Anticancer Drug Screen. Data for the mlh1 rad18 strain (AID 175); conditions: S. cerevisiae mlh1 rad18 strain growth inhibition, active compounds read high
# Method in brief: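 Yeast w/ defined DNA-repair lesions; compound exposure; growth vs vehicle controls → % inhibition.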
# [15] = NCI Yeast Anticancer Drug Screen. Data for the rad18 strain (AID 177); conditions: S. cerevisiae rad18 mutant growth inhibition, active compounds read high
# Method in brief: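 Readout: growth inhibition vs vehicle controls. Cells: genetically altered yeast strain, DNA repair defect.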
# [16] = at 5.0 µM (retest, dose inferred, filed as 0.5)
# [17] = at 50.0 µM (retest, dose inferred, filed as 5.0)
structure (smiles),measurement,setting,value
CCc1c[n+]([O-])c(C)cc1[N+](=O)[O-],growth inhibition,[1]; at 1.2 µM,2%
same,growth inhibition,[1]; at 3.7 µM,7%
same,growth inhibition,[1]; at 11.0 µM,21%
same,growth inhibition,[1]; at 33.0 µM,57%
same,growth inhibition,[1]; at 100.0 µM,90% (active)
same,growth inhibition,[2]; at 1.2 µM,0%
same,growth inhibition,[2]; at 3.7 µM,-1%
same,growth inhibition,[2]; at 11.0 µM,0%
same,growth inhibition,[2]; at 33.0 µM,-1%
same,growth inhibition,[2]; at 100.0 µM,13%
same,growth inhibition,[3]; at 1.2 µM,-1%
same,growth inhibition,[3]; at 3.7 µM,6%
same,growth inhibition,[3]; at 11.0 µM,25%
same,growth inhibition,[3]; at 33.0 µM,55%
same,growth inhibition,[3]; at 100.0 µM,85% (active)
same,growth inhibition,[4]; at 1.2 µM,-2%
same,growth inhibition,[4]; at 3.7 µM,-2%
same,growth inhibition,[4]; at 11.0 µM,-2%
same,growth inhibition,[4]; at 33.0 µM,17%
same,growth inhibition,[4]; at 100.0 µM,22%
same,growth inhibition,[5]; at 1.2 µM,1%
same,growth inhibition,[5]; at 3.7 µM,6%
same,growth inhibition,[5]; [16],17%
same,growth inhibition,[5]; at 11.0 µM,18%
same,growth inhibition,[5]; at 33.0 µM,53%
same,growth inhibition,[5]; [17],94% (active)
same,growth inhibition,[5]; at 50.0 µM,73.7% (active)
same,growth inhibition,[5]; at 100.0 µM,87% (active)
same,growth inhibition,[6]; at 1.2 µM,-2%
same,growth inhibition,[6]; at 3.7 µM,1%
same,growth inhibition,[6]; [16],-6%
same,growth inhibition,[6]; at 11.0 µM,2%
same,growth inhibition,[6]; at 33.0 µM,27%
same,growth inhibition,[6]; [17],77% (active)
same,growth inhibition,[6]; at 50.0 µM,14.9%
same,growth inhibition,[6]; at 100.0 µM,92% (active)
same,growth inhibition,[7]; at 1.2 µM,5%
same,growth inhibition,[7]; at 3.7 µM,12%
same,growth inhibition,[7]; at 11.0 µM,48%
same,growth inhibition,[7]; at 33.0 µM,94% (active)
same,growth inhibition,[7]; at 100.0 µM,98% (active)
same,growth inhibition,[8]; [16],45%
same,growth inhibition,[8]; [17],95% (active)
same,growth inhibition,[8]; at 50.0 µM,87.5% (active)
same,growth inhibition,[9]; [16],21%
same,growth inhibition,[9]; [17],94% (active)
same,growth inhibition,[9]; at 50.0 µM,88.2% (active)
same,growth inhibition,[10]; at 1.2 µM,-4%
same,growth inhibition,[10]; at 3.7 µM,-8%
same,growth inhibition,[10]; [16],8%
same,growth inhibition,[10]; at 11.0 µM,-14%
same,growth inhibition,[10]; at 33.0 µM,-20%
same,growth inhibition,[10]; [17],52%
same,growth inhibition,[10]; at 50.0 µM,-29.3%
same,growth inhibition,[10]; at 100.0 µM,-2%
same,growth inhibition,[11]; at 1.2 µM,0%
same,growth inhibition,[11]; at 3.7 µM,0%
same,growth inhibition,[11]; at 11.0 µM,2%
same,growth inhibition,[11]; at 33.0 µM,5%
same,growth inhibition,[11]; at 100.0 µM,21%
same,growth inhibition,[12]; at 1.2 µM,-1%
same,growth inhibition,[12]; at 3.7 µM,-1%
same,growth inhibition,[12]; at 11.0 µM,3%
same,growth inhibition,[12]; at 33.0 µM,7%
same,growth inhibition,[12]; at 100.0 µM,29%
same,growth inhibition,[13]; at 1.2 µM,10%
same,growth inhibition,[13]; at 3.7 µM,31%
same,growth inhibition,[13]; at 11.0 µM,63%
same,growth inhibition,[13]; at 33.0 µM,85% (active)
same,growth inhibition,[13]; at 100.0 µM,93% (active)
same,growth inhibition,[14]; [16],58%
same,growth inhibition,[14]; [17],96% (active)
same,growth inhibition,[14]; at 50.0 µM,65.9%
same,growth inhibition,[15]; at 1.2 µM,56%
same,growth inhibition,[15]; at 3.7 µM,86% (active)
same,growth inhibition,[15]; at 11.0 µM,92% (active)
same,growth inhibition,[15]; at 33.0 µM,95% (active)
same,growth inhibition,[15]; at 100.0 µM,95% (active)
